Measurements taken from the supplement of paper PMC10849652.
Targets with a hit are over-represented here; the source holds about 7,900 in all. About 0.6% of all pairs of compound and target were hits.

Legend:
Test in all cases: log2 fold change, soluble protein after heating vs DMSO (PISA); higher = thermal stabilisation; K562 cells, 10 uM, 30 min; active = over 0.2 and 3.5 SD of the protein, either way, in both replicates (recomputed)
[1] = compound: C1=CC=C(C=C1)[C@H](COC2=CC3=C(C=C2)NC(=O)N3)NC(=O)C4=CC=CN(C4=O)CC5=CC(=C(C=C5)F)F
Outline: (§1)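 Quantification of soluble protein used TMTpro 16plex LC-MS/MS, with channel sums equalised. Samples were the supernatant after 21,000xg for 90 min of pooled aliquots from K562 cells (2×10^6 cells/mL) treated with 10 μM compound for 30 min, heated for 3 min over 48°C-58°C, and extracted in PBS with 0.5% NP-40 at 4°C. Values, from duplicates, describe thermal stability against control samples on a log2 fold-change scale.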

[2] = compound: CC1=C(SC2=C1C(=N[C@H](C3=NN=C(N32)C)CC(=O)N)C4=CC=C(C=C4)Cl)C
Outline: as §1

[3] = compound: CC1=C2C(=CC=C1)N=C(N(C2=O)C3=CC=CC=C3C)CN4C=NC5=C(N=CN=C54)N
Outline: as §1

[4] = compound: Cc1sc2c(c1C)C(c1ccc(Cl)cc1)=N[C@@H](CC(=O)OC(C)(C)C)c1nnc(C)n1-2
Outline: as §1

[5] = compound: c1ccc([C@@H]2C[C@H]2NC2CCNCC2)cc1
Outline: as §1

Measured: log2 fold change

TGFBR1 isoform 2 (UniProt P36897)
inactive: [1] -0.001 | [2] 0.029 | [3] -0.047 | [4] -0.029 | [5] 0.026

STAT5B (UniProt P51692)
inactive: [1] 0.036 | [2] 0.08 | [3] 0.05 | [4] 0.033 | [5] 0.052

TM9SF4 (UniProt Q92544)
inactive: [1] -0.038 | [2] 0.008 | [3] -0.001 | [4] -0.047 | [5] -0.032

SLC27A4 (UniProt Q6P1M0)
inactive: [1] -0.018 | [2] 0.095 | [3] 0.037 | [4] -0.027 | [5] -0.019

SLC6A6 (UniProt P31641)
Chain of UniProt P31641 (P31641 whole entry, looked up): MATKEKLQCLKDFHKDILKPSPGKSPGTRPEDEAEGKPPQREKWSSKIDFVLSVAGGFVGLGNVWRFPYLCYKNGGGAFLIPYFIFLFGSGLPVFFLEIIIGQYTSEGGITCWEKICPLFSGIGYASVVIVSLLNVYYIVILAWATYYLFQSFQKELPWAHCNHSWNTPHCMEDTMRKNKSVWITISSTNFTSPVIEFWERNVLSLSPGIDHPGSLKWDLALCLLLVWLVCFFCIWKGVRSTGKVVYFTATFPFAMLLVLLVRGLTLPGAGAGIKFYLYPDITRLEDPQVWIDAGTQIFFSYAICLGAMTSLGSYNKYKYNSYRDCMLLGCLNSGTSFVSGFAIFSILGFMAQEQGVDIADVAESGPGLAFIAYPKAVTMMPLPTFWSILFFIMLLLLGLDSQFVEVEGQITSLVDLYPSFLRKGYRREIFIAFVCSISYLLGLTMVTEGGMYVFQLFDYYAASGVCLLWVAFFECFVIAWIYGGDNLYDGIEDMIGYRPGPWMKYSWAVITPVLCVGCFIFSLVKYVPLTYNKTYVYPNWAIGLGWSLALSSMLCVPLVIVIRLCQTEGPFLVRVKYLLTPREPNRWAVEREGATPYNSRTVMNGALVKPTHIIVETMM
inactive: [1] -0.002 | [2] 0.065 | [3] 0.039 | [4] 0.018 | [5] 0.035

SLC35F6 (UniProt Q8N357)
inactive: [1] -0.034 | [2] -0.045 | [3] 0.064 | [4] -0.057 | [5] 0.067

TLK1 (UniProt Q9UKI8)
inactive: [1] 0.007 | [2] 0.036 | [3] 0.036 | [4] -0.036 | [5] 0.018

SSRP1 (UniProt Q08945)
inactive: [1] -0.027 | [2] 0.023 | [3] 0.087 | [4] -0.051 | [5] -0.016

SRP68 (UniProt Q9UHB9)
inactive: [1] -0.041 | [2] 0.022 | [3] 0.039 | [4] 0.092 | [5] -0.029

SLC25A38 (UniProt Q96DW6)
inactive: [1] 0.014 | [2] 0.034 | [3] -0.035 | [4] -0.035 | [5] 0.014

STEAP3 isoform 2 (UniProt Q658P3)
inactive: [1] -0.011 | [2] 0 | [3] 0.022 | [4] -0.034 | [5] -0.04

SYF2 (UniProt O95926)
Chain of UniProt O95926 (O95926 whole entry, looked up): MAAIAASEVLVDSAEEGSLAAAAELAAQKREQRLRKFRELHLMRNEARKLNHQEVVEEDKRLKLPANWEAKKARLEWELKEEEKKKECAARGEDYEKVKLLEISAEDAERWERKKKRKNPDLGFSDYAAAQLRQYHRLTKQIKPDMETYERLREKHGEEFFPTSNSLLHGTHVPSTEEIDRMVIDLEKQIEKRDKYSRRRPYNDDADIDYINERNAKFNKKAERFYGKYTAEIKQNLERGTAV
inactive: [1] 0.032 | [2] 0.029 | [3] -0.077 | [4] 0.145 | [5] 0.065

SSB (UniProt P05455)
inactive: [1] -0.02 | [2] 0.088 | [3] 0.014 | [4] 0.007 | [5] 0.055

TARS2 (UniProt Q9BW92)
inactive: [1] -0.018 | [2] 0.025 | [3] 0.101 | [4] -0.019 | [5] -0.023

SNW1 (UniProt Q13573)
inactive: [1] 0.03 | [2] 0.015 | [3] -0.036 | [4] 0.055 | [5] -0.035

STARD3NL (UniProt O95772)
inactive: [1] 0.027 | [2] 0.025 | [3] 0.142 | [4] 0 | [5] 0.039

STK25 (UniProt O00506)
inactive: [1] -0.022 | [2] 0.111 | [3] 0.015 | [4] -0.019 | [5] -0.016

TIAL1 isoform 2 (UniProt Q01085)
inactive: [1] -0.023 | [2] 0.049 | [3] 0.015 | [4] 0.043 | [5] -0.024

STOM (UniProt P27105)
Chain of UniProt P27105 (P27105 whole entry, looked up): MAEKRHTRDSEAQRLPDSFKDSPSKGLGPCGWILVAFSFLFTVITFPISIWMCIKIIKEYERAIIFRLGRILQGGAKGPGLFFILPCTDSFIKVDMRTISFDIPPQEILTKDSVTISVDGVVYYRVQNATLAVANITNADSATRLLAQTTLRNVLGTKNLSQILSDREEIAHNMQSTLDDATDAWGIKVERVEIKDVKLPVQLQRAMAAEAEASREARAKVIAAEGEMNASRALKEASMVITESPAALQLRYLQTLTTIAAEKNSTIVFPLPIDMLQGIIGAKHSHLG
inactive: [1] 0.06 | [2] -0.019 | [3] -0.014 | [4] -0.021 | [5] 0.082

SPECC1 (UniProt Q5M775)
inactive: [1] -0.017 | [2] -0.087 | [3] 0.105 | [4] -0.012 | [5] 0.037

SMARCAD1 isoform 2 (UniProt Q9H4L7)
Chain of UniProt Q9H4L7 (Q9H4L7 whole entry, looked up): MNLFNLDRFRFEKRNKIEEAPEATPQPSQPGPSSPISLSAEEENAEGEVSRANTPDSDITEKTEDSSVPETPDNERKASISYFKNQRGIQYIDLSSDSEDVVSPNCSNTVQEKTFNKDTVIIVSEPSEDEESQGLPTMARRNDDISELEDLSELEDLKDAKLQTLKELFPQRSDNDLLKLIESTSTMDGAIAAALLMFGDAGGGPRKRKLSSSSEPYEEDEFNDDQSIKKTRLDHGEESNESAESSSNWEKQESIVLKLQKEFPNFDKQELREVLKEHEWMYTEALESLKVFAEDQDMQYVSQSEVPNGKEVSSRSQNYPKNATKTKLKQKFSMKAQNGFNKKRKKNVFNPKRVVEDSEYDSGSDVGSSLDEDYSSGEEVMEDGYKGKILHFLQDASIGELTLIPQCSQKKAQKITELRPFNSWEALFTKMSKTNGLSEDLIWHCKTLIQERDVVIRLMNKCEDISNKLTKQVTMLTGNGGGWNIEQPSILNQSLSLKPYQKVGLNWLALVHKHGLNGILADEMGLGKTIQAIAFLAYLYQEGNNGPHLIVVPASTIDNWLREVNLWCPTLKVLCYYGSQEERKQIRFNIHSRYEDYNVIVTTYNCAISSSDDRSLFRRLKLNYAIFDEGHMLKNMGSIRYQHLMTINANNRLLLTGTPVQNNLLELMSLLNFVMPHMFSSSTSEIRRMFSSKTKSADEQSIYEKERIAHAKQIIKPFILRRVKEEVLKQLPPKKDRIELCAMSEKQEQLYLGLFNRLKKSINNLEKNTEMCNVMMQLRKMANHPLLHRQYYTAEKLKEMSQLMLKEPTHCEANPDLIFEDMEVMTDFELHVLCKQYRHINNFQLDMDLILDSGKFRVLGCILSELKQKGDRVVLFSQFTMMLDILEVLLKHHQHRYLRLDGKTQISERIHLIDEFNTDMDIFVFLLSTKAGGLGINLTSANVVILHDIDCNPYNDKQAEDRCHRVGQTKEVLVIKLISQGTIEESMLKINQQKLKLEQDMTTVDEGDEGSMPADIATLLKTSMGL
inactive: [1] -0.029 | [2] 0.071 | [3] 0.214 | [4] -0.129 | [5] 0.004

SLC27A1 (UniProt Q6PCB7)
inactive: [1] -0.02 | [2] 0.161 | [3] 0.293 | [4] 0.11 | [5] -0.029

SLC35A1 (UniProt P78382)
inactive: [1] -0.046 | [2] -0.108 | [3] 0.05 | [4] -0.07 | [5] 0.013

TM9SF2 (UniProt Q99805)
inactive: [1] 0.018 | [2] 0.035 | [3] 0.054 | [4] -0.044 | [5] -0.028

SNUPN (UniProt O95149)
inactive: [1] -0.027 | [2] 0.051 | [3] 0.067 | [4] 0.03 | [5] 0.021

STXBP2 isoform 3 (UniProt Q15833)
inactive: [1] -0.15 | [2] -0.05 | [3] 0.071 | [4] 0.031 | [5] -0.03

SNRNP40 (UniProt Q96DI7)
inactive: [1] 0.054 | [2] -0.023 | [3] 0.007 | [4] 0.071 | [5] 0.022

TIPRL (UniProt O75663)
inactive: [1] -0.078 | [2] 0.07 | [3] 0.083 | [4] 0.001 | [5] -0.007

TIMM10 (UniProt P62072)
inactive: [1] -0.013 | [2] -0.043 | [3] 0.042 | [4] -0.033 | [5] 0.022

TBC1D23 (UniProt Q9NUY8)
inactive: [1] -0.039 | [2] 0.068 | [3] 0.034 | [4] -0.003 | [5] -0.037

SNX9 (UniProt Q9Y5X1)
inactive: [1] -0.051 | [2] 0.019 | [3] 0.048 | [4] 0.002 | [5] 0.017

STAT6 (UniProt P42226)
Chain of UniProt P42226 (P42226 whole entry, looked up): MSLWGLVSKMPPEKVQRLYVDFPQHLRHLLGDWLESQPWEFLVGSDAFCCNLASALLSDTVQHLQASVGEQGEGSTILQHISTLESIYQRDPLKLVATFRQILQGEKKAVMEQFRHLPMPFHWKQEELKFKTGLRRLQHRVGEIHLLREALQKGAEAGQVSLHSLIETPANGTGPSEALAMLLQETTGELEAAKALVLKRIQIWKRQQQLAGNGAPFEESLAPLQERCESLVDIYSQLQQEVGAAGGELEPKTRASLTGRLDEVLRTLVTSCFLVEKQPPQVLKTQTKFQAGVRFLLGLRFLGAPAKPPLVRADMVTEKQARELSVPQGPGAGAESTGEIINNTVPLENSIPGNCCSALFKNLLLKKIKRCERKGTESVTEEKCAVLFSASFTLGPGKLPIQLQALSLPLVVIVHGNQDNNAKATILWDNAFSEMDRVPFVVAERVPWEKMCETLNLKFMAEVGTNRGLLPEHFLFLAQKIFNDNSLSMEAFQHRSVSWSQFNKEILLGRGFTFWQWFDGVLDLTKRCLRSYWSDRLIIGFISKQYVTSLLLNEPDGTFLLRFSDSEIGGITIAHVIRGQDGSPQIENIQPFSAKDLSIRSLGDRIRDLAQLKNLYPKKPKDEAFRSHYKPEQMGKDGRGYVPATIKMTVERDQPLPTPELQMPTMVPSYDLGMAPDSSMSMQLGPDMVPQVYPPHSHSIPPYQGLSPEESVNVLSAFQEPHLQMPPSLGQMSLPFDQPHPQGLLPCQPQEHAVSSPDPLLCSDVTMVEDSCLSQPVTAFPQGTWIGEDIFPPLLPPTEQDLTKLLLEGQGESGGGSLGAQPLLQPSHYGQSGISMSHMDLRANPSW
inactive: [1] -0.02 | [2] -0.019 | [3] 0.198 | [4] 0.009 | [5] -0.015

SNX3 (UniProt O60493)
inactive: [1] -0.057 | [2] 0 | [3] 0.105 | [4] -0.006 | [5] -0.064

SNX6 (UniProt Q9UNH7)
inactive: [1] -0.037 | [2] 0.039 | [3] 0.053 | [4] 0.012 | [5] -0.11

SPART (UniProt Q8N0X7)
inactive: [1] -0.028 | [2] 0.043 | [3] 0.065 | [4] 0.018 | [5] -0.002

STK38 (UniProt Q15208)
Chain of UniProt Q15208 (Q15208 whole entry, looked up): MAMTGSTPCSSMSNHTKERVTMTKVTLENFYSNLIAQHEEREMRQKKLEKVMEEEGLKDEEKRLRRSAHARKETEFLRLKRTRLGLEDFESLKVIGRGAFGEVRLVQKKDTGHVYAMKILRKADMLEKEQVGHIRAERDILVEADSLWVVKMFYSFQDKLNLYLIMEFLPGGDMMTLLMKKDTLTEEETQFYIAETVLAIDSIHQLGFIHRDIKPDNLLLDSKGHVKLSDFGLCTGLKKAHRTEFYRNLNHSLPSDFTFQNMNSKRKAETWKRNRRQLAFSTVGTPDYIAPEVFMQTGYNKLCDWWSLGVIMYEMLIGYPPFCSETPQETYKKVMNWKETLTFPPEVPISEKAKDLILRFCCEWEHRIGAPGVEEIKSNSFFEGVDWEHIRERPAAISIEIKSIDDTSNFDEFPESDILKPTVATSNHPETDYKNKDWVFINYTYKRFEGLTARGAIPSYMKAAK
inactive: [1] -0.08 | [2] 0.045 | [3] 0.055 | [4] 0.028 | [5] -0.034

SPTBN1 (UniProt Q01082)
inactive: [1] -0.002 | [2] -0.033 | [3] 0.078 | [4] 0.027 | [5] 0.013

TBK1 (UniProt Q9UHD2)
inactive: [1] -0.014 | [2] 0.007 | [3] 0.041 | [4] 0.011 | [5] -0.049

SORT1 (UniProt Q99523)
inactive: [1] 0.029 | [2] -0.01 | [3] -0.03 | [4] 0.027 | [5] 0.009

SQSTM1 (UniProt Q13501)
inactive: [1] 0 | [2] 0.097 | [3] -0.128 | [4] 0.096 | [5] 0.012

TIMM21 (UniProt Q9BVV7)
inactive: [1] -0.02 | [2] 0.052 | [3] 0.024 | [4] 0.004 | [5] -0.048

ST6GAL1 (UniProt P15907)
Chain of UniProt P15907 (P15907 whole entry, looked up): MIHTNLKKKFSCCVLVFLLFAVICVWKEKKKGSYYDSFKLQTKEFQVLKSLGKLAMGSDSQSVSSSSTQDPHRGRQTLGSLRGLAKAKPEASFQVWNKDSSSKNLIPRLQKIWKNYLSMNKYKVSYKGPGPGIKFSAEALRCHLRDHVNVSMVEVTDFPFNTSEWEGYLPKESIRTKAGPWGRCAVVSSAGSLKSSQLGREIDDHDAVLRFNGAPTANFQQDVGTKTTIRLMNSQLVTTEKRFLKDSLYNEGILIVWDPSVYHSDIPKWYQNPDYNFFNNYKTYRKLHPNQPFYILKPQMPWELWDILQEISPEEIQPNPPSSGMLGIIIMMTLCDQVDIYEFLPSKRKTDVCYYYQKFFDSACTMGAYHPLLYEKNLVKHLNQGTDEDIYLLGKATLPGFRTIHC
inactive: [1] 0.017 | [2] 0.012 | [3] 0.033 | [4] -0.018 | [5] -0.006

TENT5C (UniProt Q5VWP2)
Chain of UniProt Q5VWP2 (Q5VWP2 whole entry, looked up): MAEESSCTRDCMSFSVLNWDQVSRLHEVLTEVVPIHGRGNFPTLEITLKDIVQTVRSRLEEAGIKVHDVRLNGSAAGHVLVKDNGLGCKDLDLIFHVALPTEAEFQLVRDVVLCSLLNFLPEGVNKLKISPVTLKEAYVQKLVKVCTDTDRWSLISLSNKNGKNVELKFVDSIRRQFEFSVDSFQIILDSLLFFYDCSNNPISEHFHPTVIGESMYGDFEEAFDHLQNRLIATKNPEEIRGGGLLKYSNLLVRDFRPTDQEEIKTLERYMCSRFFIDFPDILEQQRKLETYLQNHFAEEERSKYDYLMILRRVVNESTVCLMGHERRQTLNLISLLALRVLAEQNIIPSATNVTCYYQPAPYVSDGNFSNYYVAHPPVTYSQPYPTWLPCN
inactive: [1] 0.017 | [2] 0.25 | [3] 0.122 | [4] 0.116 | [5] -0.35

TECR (UniProt Q9NZ01)
inactive: [1] -0.015 | [2] 0.049 | [3] 0.033 | [4] -0.046 | [5] 0

SRSF11 (UniProt Q05519)
inactive: [1] 0.008 | [2] 0.037 | [3] 0.044 | [4] -0.082 | [5] -0.028

TEX30 (UniProt Q5JUR7)
inactive: [1] -0.162 | [2] -0.141 | [3] 0.235 | [4] 0.12 | [5] 0.052

SMDT1 (UniProt Q9H4I9)
inactive: [1] 0.031 | [2] 0.018 | [3] -0.081 | [4] -0.019 | [5] 0.024

TCOF1 isoform 4 (UniProt Q13428)
inactive: [1] 0.016 | [2] 0.006 | [3] 0.018 | [4] 0.033 | [5] 0.042

SMAD2 (UniProt Q15796)
inactive: [1] -0.014 | [2] 0.022 | [3] 0.056 | [4] -0.02 | [5] -0.066

SPAG9 (UniProt O60271)
inactive: [1] -0.033 | [2] 0.002 | [3] 0.071 | [4] 0.024 | [5] -0.006

SRSF6 (UniProt Q13247)
inactive: [1] -0.071 | [2] -0.453 | [3] -0.109 | [4] 0.217 | [5] 0.015

SUPT16H (UniProt Q9Y5B9)
inactive: [1] -0.238 | [2] 0.023 | [3] 0.279 | [4] -0.106 | [5] -0.006

SLC44A2 isoform 2 (UniProt Q8IWA5)
Chain of UniProt Q8IWA5 (Q8IWA5 whole entry, looked up): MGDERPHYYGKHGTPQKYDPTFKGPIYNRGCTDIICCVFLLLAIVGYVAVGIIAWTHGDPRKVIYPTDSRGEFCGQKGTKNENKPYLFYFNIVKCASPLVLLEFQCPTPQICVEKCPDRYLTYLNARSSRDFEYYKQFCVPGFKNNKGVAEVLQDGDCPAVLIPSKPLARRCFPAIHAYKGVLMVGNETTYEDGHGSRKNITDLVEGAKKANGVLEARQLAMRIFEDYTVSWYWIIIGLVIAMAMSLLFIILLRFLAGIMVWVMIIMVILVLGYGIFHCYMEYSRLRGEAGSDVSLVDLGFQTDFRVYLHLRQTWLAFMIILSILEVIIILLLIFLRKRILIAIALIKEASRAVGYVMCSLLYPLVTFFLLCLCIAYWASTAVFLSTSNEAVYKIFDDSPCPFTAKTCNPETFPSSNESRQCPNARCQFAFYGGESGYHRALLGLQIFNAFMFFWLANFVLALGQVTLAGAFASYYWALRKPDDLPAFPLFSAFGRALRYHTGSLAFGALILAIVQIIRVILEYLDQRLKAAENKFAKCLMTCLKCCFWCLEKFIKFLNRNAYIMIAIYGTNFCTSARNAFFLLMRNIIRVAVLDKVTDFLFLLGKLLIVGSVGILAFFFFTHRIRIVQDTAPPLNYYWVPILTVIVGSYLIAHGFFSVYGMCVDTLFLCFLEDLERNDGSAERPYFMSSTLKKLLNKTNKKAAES
inactive: [1] 0.002 | [2] 0.077 | [3] -0.022 | [4] -0.045 | [5] 0.065
